From PubChem BioAssay
MEP2 TOR yeast: alters MEP2-GFP fluorescence in TOR pathway yeast screen | S. cerevisiae MEP2-GFP strain, flow cytometry GFP, 3 h; 100% = DMSO control level | GFP response vs DMSO, % at 10 µM | AID 2016 | actives 0.51% (n = 330,000);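 active = GFP response versus DMSO above a set limit, roughly screen mean plus 3 SD, cut at about 180% in these data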;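 note: median GFP fluorescence of the barcode-gated MEP2-GFP cells per well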
AGP1 TOR yeast: modulators of TOR pathway AGP1-GFP in S. cerevisiae; actives 0.02% (n = 320,000); GFP response vs DMSO, % at 10 µM; AID 2066; S. cerevisiae AGP1-GFP multiplex flow cytometry, 3 h; GFP as percent of DMSO wells;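 active = GFP response relative to DMSO above a set limit, near screen average plus 3 SD, cut at about 150% in these data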;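 note: median GFP channel fluorescence of the gated AGP1 strain per well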
CIT2-GFP yeast: yeast TOR pathway CIT2-GFP modulation. S. cerevisiae CIT2-GFP strain, flow cytometry, 3 h; 100 means same as DMSO wells. GFP response vs DMSO, % at 10 µM. actives 0.065% (n = 320,000);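 active = GFP response relative to DMSO above a set limit, near the screen mean plus 3 SD, cut at about 150% in these data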;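 note: ratio of well median GFP fluorescence to mean of DMSO wells on the plate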
LAP4 TOR yeast: modulators of TOR pathway LAP4-GFP in S. cerevisiae | GFP response vs DMSO, % at 10 µM | S. cerevisiae LAP4-GFP multiplex, flow cytometry GFP, 3 h; median GFP as percent of DMSO wells | AID 2023 | actives 0.34% (n = 320,000);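 active = GFP response vs DMSO above a set limit, about the screen mean plus 3 SD, cut at about 150% in these data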
RPL19A-GFP yeast: alters RPL19A-GFP fluorescence in TOR pathway yeast screen | AID 2025 | percent response vs DMSO, % at 10 µM | actives 0.3% (n = 330,000) | S. cerevisiae RPL19A-GFP strain, flow cytometry, 3 h; stronger effect = lower value;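 active = percent response vs DMSO below 50%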;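 note: median channel GFP fluorescence of the barcoded RPL19A-GFP strain; ratio of sample median GFP to plate DMSO average so 100% = DMSO; lower means less RPL19A-GFP as with rapamycin TOR inhibition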
LAP4 cherry2: second confirmation of modulators of TOR reporter LAP4-GFP in yeast | shares compounds with LAP4 TOR yeast | S. cerevisiae LAP4-GFP strain, flow cytometry GFP, 3 h | GFP response vs DMSO, % at 10 µM | actives 20% (n = 590) | AID 2621;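 active = GFP signal as percent of the solvent control above about 150%, meaning raised reporter expression, limit read from the data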;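 note: ratio of well median GFP fluorescence to plate DMSO mean so 100% = DMSO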
MEP2 cherry2: second confirmation of modulators of TOR reporter MEP2-GFP in yeast; shares compounds with LAP4 TOR yeast; S. cerevisiae MEP2-GFP strain, flow cytometry GFP, 3 h; GFP response vs DMSO, % at 10 µM; actives 10% (n = 590);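 active = GFP signal above 150% of the solvent control wells, that is a rise of more than half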;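 note: median channel GFP fluorescence of all gated yeast cells per well; ratio of median GFP to plate DMSO average so 100% = DMSO level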
RPL19A GFP CP2: yeast RPL19A-GFP TOR reporter modulation, second cherry pick; GFP response vs DMSO, % at 10 µM; AID 2623; S. cerevisiae RPL19A-GFP strain, flow cytometry GFP, 3 h; stronger effect = lower value; 100% means same as DMSO wells; actives 3% (n = 590); shares compounds with LAP4 TOR yeast;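 active = under 65% GFP response relative to DMSO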;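 note: median GFP channel fluorescence per well over the all cells gate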
CIT2 GFP CP2: second confirmation of modulators of TOR reporter CIT2-GFP in yeast; S. cerevisiae CIT2-GFP strain, flow cytometry GFP, 3 h; DMSO control wells read 100%; GFP response vs DMSO, % at 10 µM; actives 8% (n = 590); shares compounds with LAP4 TOR yeast;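 active = GFP response vs DMSO above about 150%, limit read from the data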;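 note: median green fluorescence per well over all gated yeast cells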
AGP1 GFP CP2: second confirmation of modulators of TOR reporter AGP1-GFP in yeast; shares compounds with LAP4 TOR yeast; S. cerevisiae AGP1-GFP strain, flow cytometry GFP, 3 h; percent response vs DMSO, % at 10 µM; 590 tested, under 10 active; AID 2643;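 active = over 150 percent of DMSO response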;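 note: median GFP channel fluorescence over all cells without mother daughter split; sample median GFP divided by mean DMSO control so 100% equals DMSO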
s288c autofluor: compound is autofluorescent in yeast s288c cells | fluorescence change (kMESF span) at 33 µM | shares compounds with LAP4 TOR yeast | S. cerevisiae s288c, 520 nm autofluorescence, flow cytometry, 3 h; stronger effect = higher value; zero means same as solvent-only cells | 610 tested, under 10 active | AID 2757;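 active = fluorescence span over the dose series, or activity score, above about 33, limit read from the data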
The depositor's hits bear a star; / = no result given; + = active, no number. A selection: hits, their analogues and other compounds. The true share with any hit is near 0.89%.

SMILES	MEP2 TOR yeast	AGP1 TOR yeast	CIT2-GFP yeast	LAP4 TOR yeast	RPL19A-GFP yeast	LAP4 cherry2	MEP2 cherry2	RPL19A GFP CP2	CIT2 GFP CP2	AGP1 GFP CP2	s288c autofluor
C=C(C)[C@@H]1CCC2(C(=O)O)CC[C@]3(C)[C@H](CC[C@@H]4[C@@]5(C)CCC(=O)C(C)(C)[C@@H]5CC[C@]43C)[C@@H]12 (some centres not stated)	91.3	90.1	79.1	109.3	100.6	/	/	/	/	/	/
CCCCS(=O)(=O)/C=C\C=C/S(=O)(=O)CCCC	108.8	85.2	77.3	172.6*	99.0	214.4*	126.5	93.7	143.6	99.8	1
CCCNc1nc(C)cc(-c2cc(C(=O)NCc3ccccc3)on2)n1	93.0	81.8	92.1	153.4*	97.3	101.0	98.2	98.1	97.2	96.5	/
CN(C)NC(=S)Nc1ccc(S(=O)(=O)N2CCCCC2)cc1	100.0	66.1	87.1	97.5	64.8	107.2	108.3	99.7	112.6	100.0	-0.1
O=C1C=CC(=O)N1N(c1ccccc1)c1ccccc1	84.3	72.2	73.8	121.7	100.2	/	/	/	/	/	1.02
Cc1cc(-c2cc(C(=O)NC3CCCC3)on2)nc(NCC2CC2)n1	93.0	81.9	98.5	124.6	96.9	/	/	/	/	/	/
O=C(COc1c(Br)cc(Br)c2cccnc12)N1CCc2ccccc2C1	106.3	84.9	101.8	156.8*	97.9	/	/	/	/	/	1
Cc1ccc(C(=O)Oc2oc(-c3ccco3)nc2C=Nc2ccc(Cl)cc2)cc1	96.1	74.6	92.5	223.1*	99.6	/	/	/	/	/	0.2
CCc1ccc(C(=O)/C=C/c2ccc([N+](=O)[O-])o2)cc1	184.9*	78.3	155.4*	215.4*	99.1	/	/	/	/	/	4.23
COc1cc(CNC(=O)CCCCCCC(C)C)ccc1O	153.7	122.5	108.5	158.0*	87.0	160.3*	211.3*	110.0	187.7*	107.0	-0.2
C#CCOCCOCCOCCNc1nc(N2CCN(C(=O)[C@H]([C@@H](C)CC)n3cc([C@@H](N)Cc4ccc(O)cc4)nn3)CC2)nc(N2CCN(C(=O)[C@H](CCCCN)n3cc([C@@H](N)CC(C)C)nn3)CC2)n1	839.3*	152.9*	128.6	301.0*	59.2	107.2	115.3	96.5	115.4	97.9	/
C#CCOCCOCCOCCNc1nc(N2CCN(C(=O)CCCCCCCCCCNC(=O)[C@@H](CCSC)n3cc(CCO)nn3)CC2)nc(N2CCN(C(=O)CCCCCCCCCCNC(=O)[C@H](CCC(=O)O)n3cc(CCCCCN)nn3)CC2)n1	108.9	102.0	97.3	99.1	92.7	/	/	/	/	/	/
Oc1ccc(CNc2ccc(F)cc2)c2cccnc12	108.9	107.0	101.8	84.3	105.9	/	/	/	/	/	/
Cc1c(NC(=O)C(C)Sc2n[nH]c(N)n2)c(=O)n(-c2ccccc2)n1C (configuration not stated)	647.5*	149.0	170.0*	195.9*	57.0	97.1	104.8	100.9	108.6	102.2	/
Cc1c(C)c2cc(Cl)c(OCC(=O)NC3CC(C)(C)NC(C)(C)C3)cc2oc1=O	90.4	101.2	94.1	96.1	98.4	/	/	/	/	/	/
O=C(Nc1nc2ccc(F)cc2s1)c1ccccn1	103.2	101.8	105.6	178.2*	90.5	/	/	/	/	/	0.82
CC(C)c1cc(-c2cc(C(=O)NCc3ccccc3)on2)nc(NCC2CC2)n1	92.5	80.0	62.7	143.8	91.2	117.3	103.2	96.0	108.6	100.5	/
Cc1ccc2nc(-c3ccc(NC(=S)NC4CC(C)(C)NC(C)(C)C4)cc3)sc2c1	129.2	13.6	71.5	83.3	54.7	125.0	108.2	95.0	104.0	93.3	/
CCOC(=O)CSC1=NC(=O)/C(=C/c2ccc(Br)cc2)S1	96.7	89.2	82.5	215.8*	83.5	/	/	/	/	/	0
Cc1nc2sc(C(N)=O)c(N)c2c2c1CCCC2	97.2	98.6	91.2	106.1	96.4	/	/	/	/	/	/
Cc1ccc(-c2ccc(C(=O)Nc3cccc(F)c3)o2)c2ccccc12	93.0	79.7	80.2	170.7*	99.3	104.2	115.3	99.1	100.1	98.6	/
CN1CCC(OC(=O)c2ccco2)CC1	96.6	104.8	104.2	104.4	101.8	/	/	/	/	/	/
